The supplement of paper PMC11150407
Structures can show the parent of a compound that is named as a salt. Among all 2,100 compounds or so, about 180 (8.6%) showed an effect of 50% or more. This excerpt belongs to a sample that is enriched for strong results.

test system: MOLM1 and UCSD/AML1 (averaged); test: cell viability relative to DMSO control (POC); higher = less growth inhibition; settings: 1 µM; 72 h
Method: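 Primary viability screen in the 3q26 EVI1-high AML cell lines MOLM1 and UCSD/AML1 (1.5e3 cells/well, 384-well), compounds at 1 uM for 72 h. ATP CellTiter-Glo read-out given as percent of viable cells over DMSO control (POC), averaged over duplicates. DMSO was the negative control and 5 uM etoposide the positive control. This mapping covers the MicroSource Spectrum and Selleck anticancer libraries (drug names).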

First: O=C(O)c1cc(=O)c2cccc(O)c2[nH]1
Second: O=C(O)c1cc(O)c(=O)c2c(O)c(O)ccc2c1
The cell viability of the first is lower: 102% for the first, 108% for the second.

Compared with `C[C@H]1O[C@@H](O[C@H]2[C@@H](O)C[C@H](O[C@H]3[C@@H](O)C[C@H](O[C@H]4CC[C@@]5(C)[C@H](CC[C@@H]6[C@@H]5CC[C@]5(C)[C@@H](C7=CC(=O)OC7)CC[C@]65O)C4)O[C@@H]3C)O[C@@H]2C)C[C@H](O)[C@@H]1O`, `C[C@H]1O[C@@H](O[C@H]2[C@@H](O)C[C@H](O[C@H]3[C@@H](O)C[C@H](O[C@H]4CC[C@@]5(C)[C@H](CC[C@@H]6[C@@H]5C[C@@H](O)[C@]5(C)[C@@H](C7=CC(=O)OC7)CC[C@]65O)C4)O[C@@H]3C)O[C@@H]2C)C[C@H](O)[C@@H]1O` is higher in cell viability: 2.44% for the first, 3.03% for the second.

Compared with `CO[C@H]1O[C@H](CO)C(O[C@@H]2OC(C(=O)O)[C@@H](O[C@H]3O[C@H](COS(=O)(=O)O)C(O[C@@H]4OC(C(=O)O)[C@@H](O[C@H]5O[C@H](CO)C(O[C@@H]6OC(C(=O)O)[C@@H](O[C@H]7O[C@H](COS(=O)(=O)O)C(O[C@@H]8OC(C(=O)O)=C[C@H](O)C8OS(=O)(=O)O)[C@H](O)[C@H]7NC(C)=O)[C@H](O)[C@H]6O)[C@H](O)[C@H]5NC(C)=O)[C@H](O)[C@H]4O)[C@H](O)[C@H]3NC(C)=O)[C@H](O)[C@H]2O)[C@H](O)[C@H]1NC(C)=O` (some centres undefined), `CC(C)/C(O)=C1/C(=O)O[C@@H](c2ccoc2)[C@]2(C)C(O)[C@@H](O)[C@@]34OC5(C)OC67CC(C)(C(O)[C@]6(O)[C@@H](O)[C@]3(O5)C12)[C@H](CC(=O)O)[C@]74C` (some centres undefined) is higher in cell viability: 86.8% for the first, 93.3% for the second.

Going from `COc1cc(O)c(C(C)=O)c(OC)c1` to `COc1cc(O)c(C(C)=O)c(O)c1`, the cell viability rises from 101% to 110%.

Compared with `O=C(/C=C/C(=O)Oc1ccccc1C(=O)O)Oc1ccccc1C(=O)O`, `O=C(Nc1ccc(C(=O)O)c(O)c1)c1ccccc1` is lower in cell viability: 110% for the first, 96.4% for the second.

Compared with `C[C@H]1C(=O)CC[C@@H]2[C@]1(C)CC[C@H]1[C@@]2(C)CC[C@@]2(C)[C@@H]3CC(C)(C)CC[C@]3(C)CC[C@]12C`, `CC1(C)[C@@H](O)CC[C@]2(C)[C@H]3C(=O)C=C4[C@H]5C[C@@](C)(C(=O)O)CC[C@]5(C)CC[C@@]4(C)[C@]3(C)CC[C@@H]12` [18alpha-GLYCYRRHETINIC ACID] is lower in cell viability: 113% for the first, 95.3% for the second.

Compared with `COc1cc2oc3cc(OC)c(OC)c(CC=C(C)C)c3c(=O)c2c(O)c1CC=C(C)C`, `COc1cc(O)c2c(=O)cc(C)oc2c1CC=C(C)C` is lower in cell viability: 99.9% for the first, 87.8% for the second.

Compared with `CCCCCC1C(=O)CCC1CC(=O)O` (centres undefined), `C=C[C@@](C)(O)CCC1C(=C)CCC2[C@@](C)(CO)CCC[C@]12C` (some centres undefined) is higher in cell viability: 86.2% for the first, 112% for the second.

Going from `O=C(O[C@@H]1Cc2c(O)cc(O)cc2O[C@@H]1c1cc(O)c(=O)c2c(O)c(O)cc([C@H]3Oc4cc(O)cc(O)c4C[C@H]3OC(=O)c3cc(O)c(O)c(O)c3)c2c1)c1cc(O)c(O)c(O)c1` to `O=C(O[C@@H]1Cc2c(O)cc(O)cc2O[C@@H]1c1cc(O)c(=O)c2c(O)c(O)cc([C@H]3Oc4cc(O)cc(O)c4C[C@H]3O)c2c1)c1cc(O)c(O)c(O)c1`, the cell viability falls from 108% to 101%.

First: Cc1cc(O)c2c(c1)C(=O)c1cccc(O)c1C2=O
Second: O=c1c(O)c(-c2ccc(O)c(O)c2)oc2cc(O)ccc12
The cell viability of the first is higher: 115% for the first, 94% for the second.

Compared with `Cc1cc(O)c2c(c1)C(=O)c1cccc(O)c1C2=O` [Chrysophanic acid (Chrysophanol)], `COc1c(O)cccc1O` is higher in cell viability: 93.8% for the first, 97.7% for the second.

First: CCC(C)C(NC)C(=O)O (centres undefined)
Second: CCOC(=O)c1c(C)cc(OC)cc1O
The cell viability of the first is higher: 118% for the first, 95.3% for the second.

First: COC(=O)c1ccc2c(C(=Nc3ccc(N(C)C(=O)CN4CCN(C)CC4)cc3)c3ccccc3)c(O)[nH]c2c1 [BIBF1120 (Vargatef)]
Second: COC(=O)Nc1nc2cc(C(=O)c3ccccc3)ccc2[nH]1
The cell viability of the first is lower: 11.9% for the first, 16.8% for the second.

First: CC(=O)c1ccc[nH]1
Second: CC(=O)Nc1ccccc1
The cell viability of the first is lower: 92.8% for the first, 101% for the second.

Going from `C=CC(C)(O)CCC1C(=C)CC(OC(C)=O)C2C(C)(C)CCCC12C` (centres undefined) to `C=C1C2CC[C@@]3(C)[C@H](c4ccoc4)OC(=O)C[C@]13O[C@H]1CC(O)C(C)(C)C(CC(=O)OC)[C@@]21C` (stereo partly drawn) [3alpha-HYDROXY-3-DEOXYANGOLENSIC ACID METHYL ESTER], the cell viability falls from 98.6% to 97.3%.

Going from `O=C1CC[C@]23/C=C/C(=O)NCCCCNCCCNC(=O)/C=C/c4ccc(c2c4)O[C@@H]3C1` to `COC(=O)C[C@H]1C(C)(C)C(=O)[C@@H]2CC3=C4CC(=O)O[C@@H](c5ccoc5)[C@]4(C)CC[C@@H]3[C@@]1(C)C2=O`, the cell viability rises from 97.1% to 99.2%.

Compared with `COC1=CC(c2cc3ccccc3[nH]2)=N/C1=C\c1[nH]c(C)cc1C` [Obatoclax mesylate (GX15-070)], `COC(=O)Nc1nc2cc([S+]([O-])c3ccccc3)ccc2[nH]1` (centres undefined) is higher in cell viability: 18.7% for the first, 50.5% for the second.

Compared with `CC1(C)O[C@H]2[C@H](O)C[C@](O)(C(N)=O)C[C@H]2O1`, `C=C1CCC2C(CC2(C)C)C(=O)CCC1O` (centres undefined) is higher in cell viability: 94.1% for the first, 104% for the second.

Compared with `COc1cc2ncnc(Nc3ccc(F)c(Cl)c3)c2cc1OCCCN1CCOCC1` [Gefitinib (Iressa)], `COc1cc2c(Oc3ccc4[nH]c(C)cc4c3F)ncnc2cc1OCCCN1CCCC1` [Cediranib (AZD2171)] is lower in cell viability: 84.9% for the first, 66.3% for the second.

First: COc1cc(Nc2c(C#N)cnc3cc(OCCCN4CCN(C)CC4)c(OC)cc23)c(Cl)cc1Cl [Bosutinib (SKI-606)]
Second: Cc1nc(Nc2ncc(C(=O)Nc3c(C)cccc3Cl)s2)cc(N2CCN(CCO)CC2)n1
The cell viability of the first is lower: 21.3% for the first, 29.5% for the second.

Compared with `CC(=O)O[C@H]1C[C@@H](OC(C)=O)C(C)(C)C2C[C@@H](O)[C@]3(C)C(CC[C@@]4(C)[C@H](c5ccoc5)OC(=O)[C@H]5O[C@]543)[C@]21C` (some centres undefined), `CC1(C)C(=O)C=CC2(C)C1C=CC1(C)C2CCC2(C)C(c3ccoc3)OC(=O)C3OC312` (centres undefined) is lower in cell viability: 103% for the first, 86.9% for the second.

Compared with `O=C(CCc1ccc(O)cc1)c1c(O)cc(O)cc1O[C@@H]1OC(CO)[C@@H](O)[C@@H](O)C1O` (some centres undefined), `O=c1c(O)c(-c2ccc(O)c(O)c2)oc2c(O[C@@H]3O[C@H](CO)[C@@H](O)[C@H](O)[C@H]3O)c(O)cc(O)c12` is lower in cell viability: 104% for the first, 91.3% for the second.

First: COC(=O)c1c(C)cc(OC)cc1O
Second: CC(C)=CCc1c(O)cc2oc(C)cc(=O)c2c1O
The cell viability of the first is higher: 94.6% for the first, 94.1% for the second.

First: Cn1c(=O)[nH]c(=O)c2[nH]cnc21
Second: COc1cnc(NS(=O)(=O)c2ccc(N)cc2)nc1
The cell viability of the first is higher: 110% for the first, 100% for the second.

First: O=C(O)c1ccc2c(c1)nc(Nc1cccc(Cl)c1)c1ccncc12 [cx-4945 (Silmitasertib)]
Second: Cn1cncc1[C@@](N)(c1ccc(Cl)cc1)c1ccc2c(c1)c(-c1cccc(Cl)c1)cc(=O)n2C [Tipifarnib (Zarnestra)]
The cell viability of the first is higher: 80.5% for the first, 36.5% for the second.

Compared with `CC(=O)C1=C(O)C=C2Oc3c(C(C)=O)c(O)c(C)c(O)c3C2(C)C1=O` (stereo in doubt), `O=C(O)c1cc(=O)c(O)c2c(O)c(O)c(O)cc2c1` is higher in cell viability: 113% for the first, 115% for the second.

Compared with `C[C@@H](Oc1cc(-n2cnc3ccc(CN4CCN(C)CC4)cc32)sc1C(N)=O)c1ccccc1C(F)(F)F`, `Cn1cc(-c2ccc3nnc(C(F)(F)c4ccc5ncccc5c4)n3n2)cn1` is higher in cell viability: 19.5% for the first, 101% for the second.

Compared with `CC(=O)N[C@@H](Cc1ccccc1)C(=O)O`, `CC(C)[C@H](C(=O)Nc1ccc(C(=O)NO)cc1)c1ccccc1` is lower in cell viability: 100% for the first, 0.459% for the second.

First: C[C@H](CCC(=O)O)[C@H]1CC[C@H]2[C@@H]3[C@H](O)C[C@@H]4C[C@H](O)CC[C@]4(C)[C@H]3C[C@H](O)[C@]12C
Second: C[C@]12CC[C@H](O)CC1=CC[C@@H]1[C@@H]2CC[C@]2(C)C(c3cccnc3)=CC[C@@H]12 [Abiraterone (CB-7598)]
The cell viability of the first is lower: 100% for the first, 102% for the second.

Compared with `COC(=O)Nc1nc2cc(C(=O)c3cccs3)ccc2[nH]1` [Nocodazole], `COC(=O)C(C)c1ccc(C(=O)c2cccs2)cc1` (centres undefined) is higher in cell viability: 13.3% for the first, 103% for the second.

Compared with `CCOC(=O)Nc1nc2ccccc2[nH]1`, `CNc1ccccc1C(=O)N1CCc2c([nH]c3ccccc23)C1=O` is lower in cell viability: 103% for the first, 88.5% for the second.

Compared with `CC(=O)Oc1ccc2c(c1OC(C)=O)OCC1(O)Cc3c(cc(OC(C)=O)c(OC(C)=O)c3OC(C)=O)C21` (centres undefined), `C=CCc1ccc(OC(=O)c2ccccc2)c(OC)c1` is lower in cell viability: 108% for the first, 95.6% for the second.

First: COc1cc2ncnc(-n3nc(-c4ccccn4)nc3N)c2cc1OC
Second: Cn1cc(-c2ccc3nnc(Sc4ccc5ncccc5c4)n3n2)cn1
The cell viability of the first is lower: 67% for the first, 82.3% for the second.

Compared with `O=c1cc(-c2ccccc2)oc2cccc(O)c12`, `Nc1ccc(S(=O)(=O)Nc2ccccn2)cc1` is lower in cell viability: 119% for the first, 100% for the second.

First: CC(C)c1c(O)c(-c2cc3c(c(C(C)C)c2O)CCC2C(C)(C)CCC[C@]32C)cc2c1CCC1C(C)(C)CCC[C@]21C (some centres undefined)
Second: CC1(C)C2CC(=O)O[C@@]3(C)C4=CC(=O)O[C@@H](c5ccoc5)[C@]4(C)CCC3[C@@]2(C)C=C[C@H]1O (some centres undefined)
The cell viability of the first is lower: 87.3% for the first, 95.9% for the second.

Compared with `CO[C@@]12[C@H](COC(N)=O)C3=C(C(=O)C(C)=C(N)C3=O)N1C[C@@H]1N[C@@H]12`, `CC1(C)C(=O)[C@H]2C[C@]3(O)C4=CC(=O)O[C@@H](c5ccoc5)[C@@]4(C)CCC3[C@](C)(C2=O)[C@H]1CC(=O)O` (some centres undefined) is higher in cell viability: 13% for the first, 95.4% for the second.

Going from `O=c1c2cc(O)c(O)cc2oc2cc(O)c([C@@H]3O[C@H](CO)[C@@H](O)[C@H](O)[C@H]3O)c(O)c12` to `C[C@]12CCC3c4ccc(OS(=O)(=O)O)cc4CCC3C1CC[C@H]2O` (some centres undefined), the cell viability rises from 96.4% to 98.1%.

First: COc1ccc(S(=O)(=O)Nc2cccnc2Nc2ccc(O)cc2)cc1
Second: OCCn1cc(-c2cnc3nnn(Cc4ccc5ncccc5c4)c3n2)cn1
The cell viability of the first is higher: 49.4% for the first, 26.7% for the second.

Compared with `CS(=O)(=O)N1CCc2c(-c3cnc(N)nc3)nc(N3CCOCC3)nc21`, `Cc1occc(=O)c1O` is higher in cell viability: 47.5% for the first, 103% for the second.

In the case of `CCCC(=O)[O-].[Na+]` [Sodium butyrate], the cell viability is reported as 91.3%.
